According to article PMC7826789 (International Journal of Molecular Sciences, 2021):

Legend:
PIP5K2B = system: T1, PIP5K2B; conditions: Compound Concentration (nM):1000
T1 construct: gene PIP4K2B

PIP5K2C = system: T2, PIP5K2C; conditions: Compound Concentration (nM):1000
T2 construct: gene PIP4K2C

PKAC-alpha = system: T3, PKAC-alpha; conditions: Compound Concentration (nM):1000
T3 construct: gene PRKACA

PKAC-beta = system: T4, PKAC-beta; conditions: Compound Concentration (nM):1000
T4 construct: gene PRKACB

PKMYT1 = conditions: Compound Concentration (nM):1000
PKN1 = conditions: Compound Concentration (nM):1000
PKN2 = conditions: Compound Concentration (nM):1000
PKNB(M.tuberculosis) = conditions: 1 µM
PLK1 = conditions: Compound Concentration (nM):1000
PLK2 = conditions: Compound Concentration (nM):1000
PLK3 = conditions: Compound Concentration (nM):1000
PLK4 = conditions: Compound Concentration (nM):1000
PRKCD = conditions: Compound Concentration (nM):1000
PRKCE = conditions: Compound Concentration (nM):1000
PRKCH = conditions: Compound Concentration (nM):1000
PRKCI = conditions: Compound Concentration (nM):1000
PRKCQ = conditions: Compound Concentration (nM):1000
PRKD1 = conditions: Compound Concentration (nM):1000
PRKD2 = conditions: Compound Concentration (nM):1000
PRKD3 = conditions: Compound Concentration (nM):1000
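Note: KINOMEscan scanMAX binding as percent activity remaining versus control; lower means stronger binding.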

| SMILES | Percent Control (PIP5K2B) | Percent Control (PIP5K2C) | Percent Control (PKAC-alpha) | Percent Control (PKAC-beta) | Percent Control (PKMYT1) | Percent Control (PKN1) | Percent Control (PKN2) | Percent Control (PKNB(M.tuberculosis)) | Percent Control (PLK1) | Percent Control (PLK2) | Percent Control (PLK3) | Percent Control (PLK4) | Percent Control (PRKCD) | Percent Control (PRKCE) | Percent Control (PRKCH) | Percent Control (PRKCI) | Percent Control (PRKCQ) | Percent Control (PRKD1) | Percent Control (PRKD2) | Percent Control (PRKD3) |
| --- | --- | --- | --- | --- | --- | --- | --- | --- | --- | --- | --- | --- | --- | --- | --- | --- | --- | --- | --- | --- |
| COc1ccccc1-c1cc(/C=C2\C(=O)Nc3ncc(Br)cc32)cc(Br)c1O [GW442130X] | 100% | 100% | 95% | 100% | 100% | 100% | 36% | 74% | 95% | 100% | 89% | 80% | 100% | 100% | 86% | 100% | 100% | 83% | 100% | 100% |
| NS(=O)(=O)c1ccc(N/N=C2\C(=O)Nc3ccc(C(=O)NCCc4c[nH]cn4)cc32)cc1 [GW300660X] | 100% | 48% | 100% | 100% | 100% | 100% | 80% | 92% | 100% | 75% | 76% | 81% | 100% | 98% | 100% | 90% | 100% | 100% | 100% | 85% |
| COc1cc2ncnc(Nc3ccc4c(cnn4Cc4ccccc4)c3)c2cc1OC.Cl [GW282449A] | 100% | 73% | 100% | 37% | 100% | 100% | 100% | 100% | 91% | 100% | 100% | 100% | 100% | 64% | 100% | 100% | 100% | 100% | 100% | 98% |
| CCn1c(-c2nonc2N)nc2c(C#CC(C)(C)O)nc(OCCNC)cc21.Cl [GSK949675] | 100% | 78% | 21% | 16% | 100% | 9.3% | 100% | 0.7% | 100% | 100% | 100% | 90% | 40% | 0% | 15% | 61% | 3.3% | 95% | 100% | 88% |
| Cl.O=S1CCN(Cc2ccc(-c3ccc4ncnc(Nc5ccc(OCc6ccccc6)c(F)c5)c4c3)o2)CC1 [GW576924A] | 100% | 63% | 100% | 100% | 100% | 100% | 100% | 100% | 100% | 100% | 100% | 100% | 100% | 91% | 100% | 100% | 100% | 100% | 100% | 100% |
| NS(=O)(=O)c1ccc(Nc2ncc(-c3ccccc3)o2)cc1 [GW572399X] | 100% | 29% | 100% | 100% | 100% | 100% | 100% | 76% | 100% | 86% | 86% | 100% | 100% | 100% | 100% | 100% | 100% | 100% | 100% | 61% |
| NS(=O)(=O)c1ccc(N/N=C2\C(=O)Nc3ccc(C(=O)NCc4ccncc4)cc32)cc1 [GW300657X] | 100% | 51% | 100% | 100% | 83% | 100% | 81% | 100% | 74% | 90% | 83% | 39% | 100% | 97% | 96% | 80% | 100% | 100% | 94% | 85% |
| Nc1ncnc2occ(-c3ccc(NC(=O)Nc4cc(C(F)(F)F)ccc4F)cc3)c12 [GW770249X] | 100% | 77% | 100% | 100% | 100% | 100% | 90% | 100% | 100% | 1.9% | 16% | 80% | 76% | 94% | 100% | 100% | 100% | 100% | 100% | 85% |
| CC(C)COC(=O)c1ccc2c(c1)/C(=C/Nc1ccc(S(N)(=O)=O)cc1)C(=O)N2 [GW416981X] | 100% | 65% | 100% | 100% | 100% | 100% | 71% | 86% | 100% | 59% | 83% | 64% | 100% | 100% | 100% | 100% | 100% | 100% | 100% | 61% |
| Cl.O=C(O[C@H]1CN[C@H](C#Cc2cc3ncnc(Nc4ccc5c(cnn5Cc5ccccc5)c4)c3s2)C1)N1CCOCC1 [GSK200398A] | 100% | 98% | 100% | 93% | 96% | 88% | 69% | 91% | 76% | 92% | 91% | 69% | 100% | 88% | 100% | 100% | 64% | 100% | 93% | 100% |
